# Data from PubChem BioAssay (NCATS).
# Results filed as inconclusive are left out. Entries that show only a call come without a potency. Active and inactive are the calls of the source. Calls come from the whole dose curve; as a rule, active = well fitted cell-killing curve with a large enough effect; inconclusive = small, poorly fitted or top-dose-only effect; inactive = no such curve, though single readings can be large or run the other way.
# Assay: qHTS of pediatric cancer cell lines to identify multiple opportunities for drug repurposing: Primary screen for Rh30 cells (AID 1347107); note: nearly all actives have a fitted effect of over 75% in size
# Settings: Rh30 rhabdomyosarcoma viability, CellTiter-Glo luminescence, 48 h; series mostly up to 46 µM
# Method in brief: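 Viability after 48 h compound treatment at 37C, 500-1,000 cells/well, read as ATP luminescence with CellTiter-Glo. Primary screens used 11-point (MIPE, 0.78 nM-46 µM) or 8-point (NPC, 0.59 nM-46 µM) final concentrations; follow-up screens used 11-point dilutions.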
# Potency is the fitted concentration of half-maximal effect.
row,Structure (SMILES),Potency
1,CN(C)CCN(Cc1ccc(Cl)cc1)c1ccccn1,inactive
2,CCCCN(CCCC)CC(O)c1cc(Cl)cc2c1-c1ccc(Cl)cc1C2=Cc1ccc(Cl)cc1 (centres undefined),inactive
3,CON(C)C(=O)N1N=C(c2cc(F)ccc2F)S[C@]1(CCCN)c1ccccc1,inactive
4,CNC(=O)c1ccc2c(C(=Nc3cccc(CN(C)C)c3)c3ccccc3)c(O)[nH]c2c1,inactive
5,CCNC(=O)Nc1ccc(Oc2ncnc(N)c2C=NOC)cc1Cl,inactive
6,O=C(O)Cc1cccc(OCCCN(Cc2cccc(C(F)(F)F)c2Cl)CC(c2ccccc2)c2ccccc2)c1,23.5 µM (active)
7,O=c1[nH]c(=O)n([C@H]2C[C@@H](O)[C@@H](CO)O2)cc1I,inactive
8,CCC(=O)OCC(=O)[C@@]1(OC(=O)CC)[C@@H](C)C[C@@H]2[C@H]3CCC4=CC(=O)C=C[C@]4(C)[C@@]3(F)[C@@H](O)C[C@@]21C,inactive
9,CC1(C)[C@H]2CC[C@]3(C)[C@@H](C(=O)C=C4[C@@H]5C[C@@](C)(C(=O)O)CC[C@]5(C)CC[C@]43C)[C@@]2(C)CC[C@@H]1O,inactive
10,CC[C@H](C=C[C@@H](C)[C@H]1CC[C@H]2[C@@H]3CC=C4C[C@@H](O)CC[C@]4(C)[C@@H]3CC[C@]12C)C(C)C,inactive
11,CN1CCN(c2ncc(-c3cc(Cl)cc(Cl)c3Cl)c(N)n2)CC1,inactive
12,C[C@H](CCC(=O)O)[C@H]1CC[C@H]2[C@H]3[C@@H](CC[C@]12C)[C@@]1(C)CC[C@@H](O)C[C@H]1C[C@@H]3O,inactive
13,CN1CCC(COc2cnc(-c3cccc(Cn4nc(-c5cccc(C#N)c5)ccc4=O)c3)nc2)CC1,inactive
14,CCc1cc(-c2n[nH]c(C)c2-c2ccc3c(c2)OCCO3)c(O)cc1O,inactive
15,C[C@H](c1ccc(F)cc1CCCC(=O)O)N(c1cc(F)ccc1F)S(=O)(=O)c1ccc(Cl)cc1,14.8 µM (active)

# Assay: qHTS of pediatric cancer cell lines to identify multiple opportunities for drug repurposing: Primary screen for Rh41 cells (AID 1347108); note: nearly all actives have a fitted effect of over 70% in size
# Settings: Rh41 rhabdomyosarcoma viability, CellTiter-Glo luminescence, 48 h; series mostly up to 46 µM
# Method in brief: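 Primary screen of approved and investigational compounds on cells in growth media at 37 degrees C, 5% CO2. MIPE set at 11-point and NPC set at 8-point dilutions; viability scored by ATP-based luminescence at 48 hours.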
row,Structure (SMILES),Potency
1,O=C(O)c1ccc(O)c2ncc(N3CCOCC3)cc12,18.7 µM (active)
2,COc1ccc(-c2oc3c(CC=C(C)C)c(O)cc(O)c3c(=O)c2O)cc1,18.7 µM (active)
3,CCCCN(CCCC)CC(O)c1cc(Cl)cc2c1-c1ccc(Cl)cc1C2=Cc1ccc(Cl)cc1 (centres undefined),inactive
4,O=C1NC(=O)C(=Cc2ccc(-c3ccc(F)cc3O)o2)S1,inactive
5,CO[C@H]1/C=C\O[C@@]2(C)Oc3c(C)c(O)c4c(O)c(c(C=NN5CCN(C6CCCC6)CC5)c(O)c4c3C2=O)NC(=O)C(C)=CC=C[C@H](C)[C@H](O)[C@@H](C)[C@@H](O)[C@@H](C)[C@H](OC(C)=O)[C@H]1C,0.148 µM (active)
6,CC(C)[C@H](O)C(=O)N[C@@H](C)C(=O)N[C@@H]1C(=O)N(C)CCc2ccccc21,inactive
7,CN1N=C(N)c2cn([C@@H]3O[C@H](COP(=O)(O)O)[C@@H](O)[C@@H]3O)c3ncnc1c23,2.35 µM (active)
8,CCNC(=O)Nc1ccc(Oc2ncnc(N)c2C=NOC)cc1Cl,inactive
9,O=C(O)Cc1cccc(OCCCN(Cc2cccc(C(F)(F)F)c2Cl)CC(c2ccccc2)c2ccccc2)c1,23.5 µM (active)
10,O=c1[nH]c(=O)n([C@H]2C[C@@H](O)[C@@H](CO)O2)cc1I,inactive
11,CCC(=O)OCC(=O)[C@@]1(OC(=O)CC)[C@@H](C)C[C@@H]2[C@H]3CCC4=CC(=O)C=C[C@]4(C)[C@@]3(F)[C@@H](O)C[C@@]21C,0.148 µM (active)
12,CNc1nc(Nc2ccc(C(=O)N3CCOCC3)cc2OC)ncc1Cl,inactive
13,CC1(C)[C@H]2CC[C@]3(C)[C@@H](C(=O)C=C4[C@@H]5C[C@@](C)(C(=O)O)CC[C@]5(C)CC[C@]43C)[C@@]2(C)CC[C@@H]1O,inactive
14,CC[C@H](C=C[C@@H](C)[C@H]1CC[C@H]2[C@@H]3CC=C4C[C@@H](O)CC[C@]4(C)[C@@H]3CC[C@]12C)C(C)C,inactive
15,CN1CCN(c2ncc(-c3cc(Cl)cc(Cl)c3Cl)c(N)n2)CC1,inactive
16,Nc1[nH]nc2nnc(-c3c(-c4ccccc4)nn4ccccc34)cc12,5.9 µM (active)
17,O=C(CC12CC3CC(CC(C3)C1)C2)Nc1cccc2nc(NCCNCCO)ccc12,inactive
18,CN1CCC(COc2cnc(-c3cccc(Cn4nc(-c5cccc(C#N)c5)ccc4=O)c3)nc2)CC1,3.72 µM (active)
19,Cc1cc(-c2ncc(CC(=O)Nc3ccc(-c4cnccn4)cn3)cc2C)ccn1,inactive
